# The list is not random: actives were taken first. Their share in the collection is about 2.9%.
# SMARCA2 activ: SMARCA2 function activation, primary screen. MG213 cells, MMTV-luciferase reporter, dexamethasone, overnight. activation, % at 9.1 µM. 370,000 compounds, 1% hits. AID 652017; in the data active = activation above about 7.8%;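 also: 0% = vehicle wells and 100% = reference activator wells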
# proKLK7 act: proKLK7 (human) activation, primary screen | P49862 | purified proKLK7, EDANS-DABCYL substrate fluorescence; 100% is mature enzyme control, 0% vehicle | activation, % at 7 µM | 370,000 compounds, 0.9% hits | AID 652039;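 active = activation above the mean of all tested compounds plus 3 SD, computed per campaign excluding outliers beyond control limits, cut at about 13% in these data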
# Target sequence (P49862 whole entry, looked up): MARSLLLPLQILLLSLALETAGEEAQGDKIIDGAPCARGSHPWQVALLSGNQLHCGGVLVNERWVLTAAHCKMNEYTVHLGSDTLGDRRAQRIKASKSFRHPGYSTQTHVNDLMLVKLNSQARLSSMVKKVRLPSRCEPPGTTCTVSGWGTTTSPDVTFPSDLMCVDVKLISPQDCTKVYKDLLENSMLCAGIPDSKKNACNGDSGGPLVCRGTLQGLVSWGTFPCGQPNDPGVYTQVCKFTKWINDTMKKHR
# FAS-TE inh: FAS thioesterase (human) inhibition | inhibition, % at 15 µM | recombinant FAS-TE, OMFH fluorogenic substrate, fluorescence endpoint | 360,000 compounds, 0.67% hits | P49327;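 active = compounds whose normalised, plate-corrected inhibition of enzyme fluorescence in the single-dose primary screen is 50% or more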;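 also: 0% = DMSO with enzyme and 100% = substrate without enzyme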
# FXN GAA850 act: increases GAA850 frataxin promoter reporter activity; activation, % at 6 µM; 360,000 compounds, 0.56% hits; HEK293 lucGAA850 FXN promoter luciferase reporter, 24 h; percent of 10 µM SAHA response; AID 540364;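 active = activation above the average of all compounds screened plus 3 SD, cutoff fixed separately per campaign, cut at about 7.5% in these data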;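 also: 0% = DMSO wells and 100% = 10 µM SAHA wells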
# proKLK7 act conf: proKLK7 activation, confirmation. shares compounds with proKLK7 act. purified proKLK7, EDANS-DABCYL substrate fluorescence; scaled: vehicle 0, mature enzyme 100. activation, % at 7 µM. 3,200 compounds, 68% hits;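 active = activation, as change over the incubation, above the mean of all tested compounds plus 3 SD, cut at about 13% in these data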
# EDANS interfere: fluorescence interference counter-screen for KLK7 activators; shares compounds with proKLK7 act; 3,200 compounds, 80% hits; activation, % at 7 µM; EDANS-DABCYL substrate fluorescence interference, no enzyme, 4 h; solvent 0%, active enzyme control 100%;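 active = activation above the all-compound mean plus 3 SD, ignoring values outside control-based bounds, cut at about 4.8% in these data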;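 also: value is the 4 h activation minus the activation read at time zero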
# K7 EDANS ctr: EDANS fluorescence interference in dose response, no enzyme; shares compounds with proKLK7 act; EDANS-DABCYL peptide fluorescence interference; EC50, µM; 250 compounds, 20% hits; AID 720493;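 active = compounds that raise the fluorescence signal in this interference counterscreen, with EC50 at or below 10 µM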;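 also: intact quenched peptide substrate alone read at 355 nm excitation and 520 nm emission; signal is fluorescence gain from T0 to T4 after four hours at room temperature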
# * hit, by the source's call; · = no result shown.
SMILES,SMARCA2 activ,proKLK7 act,FAS-TE inh,FXN GAA850 act,proKLK7 act conf,EDANS interfere,others
O=C(NCc1ccco1)Nc1ccc2nsnc2c1,4,27*,-3,0,26*,29*,
O=C(CNC(=O)c1ccccc1)OCc1cccc([N+](=O)[O-])c1,-4,1,-7,1,·,·,
Cc1ccc2[nH]c(=O)c3cc(C(=O)NCCN4CCN(C)CC4)sc3c2c1,0,17*,-1,1,-18,-22,
Cc1cc(C(=O)COc2ccc3ccc(=O)oc3c2)c(C)n1C,1,138*,-2,2,79*,85*,
O=[N+]([O-])c1cc(Cl)ccc1Sc1cccc2cccnc12,-3,0,18,2,·,·,
Cc1cc(/C=C(\C#N)C(=O)Nc2ccccc2F)c(C)[nH]1,2,32*,-5,4,6,6.9*,
CCOC(=O)c1c(-c2ccc(OC)cc2)oc2ccc(OCC(N)=O)cc12,-3,-69,0,2,·,·,
CCOc1ccc(/C=N/NC(=O)c2nnn(-c3nonc3N)c2-c2cccs2)cc1,-2,80*,6,3,-28,-231,
CN(C)CCNc1oc(-c2ccccc2F)nc1C#N,-1,57*,-4,2,30*,33*,
CC(=O)Nc1cc2c3c(cccc3c1)-c1ccccc1-2,0,89*,-2,4,28*,-18,K7 EDANS ctr=9.9*
O=C(NC(Cc1ccccc1)C(=O)O)C1CCCCC1 (centres undefined),0,0,-6,0,·,·,
CC(=O)Nc1ccc2c3c(cccc13)C(=O)N(c1ccccc1)C2=O,1,59*,1,-3,65*,71*,
Cc1noc(C)c1S(=O)(=O)N1CCCC(C(=O)NCCC2=CCCCC2)C1 (centres undefined),-2,0,-4,2,·,·,
Cn1ccc2c(-c3ccc(C(=O)O)cc3)cc3c(c21)C1CCC3O1 (centres undefined),0,79*,-10,·,66*,70*,
CCOC(=O)c1c(-c2ccccc2)oc2ccc(OCC(=O)O)cc12,-2,25*,-3,0,25*,25*,
O=C(N/N=C/C=C/c1ccccc1[N+](=O)[O-])c1cc(-c2cccnc2)nc2ccccc12,-2,0,32,-1,·,·,
COc1ccc(-c2cc(C(=O)NC3CC3)c3ccccc3n2)cc1,0,42*,-3,0,25*,15*,K7 EDANS ctr=>70
COc1cc(COCC(O)CN2CCOCC2)cc(OC)c1OC (centres undefined),1,0,-5,0,·,·,
CCCCCN1C=CC(=C2C(=O)c3ccccc3C2=O)C=C1,-8,0,0,-12,·,·,
CSC[C@H](NC(=O)Cc1c(C)c2cc3c(C)c(C)oc3cc2oc1=O)C(=O)N[C@@H](Cc1ccccc1)C(=O)O,·,·,0,-1,·,·,
O=[N+]([O-])c1cccnc1NCCc1ccccc1,-1,0,-2,4,·,·,
CCN(CC)c1ccc(NC(=O)/C=C\c2ccccc2Cl)cc1,6,-1,18,1,·,·,
CSCC[C@H](NC(=O)Cc1c(C)c2c(cc(C)c3c(C)c(C)oc32)oc1=O)C(=O)O,1,-7,-3,1,·,·,
CS(=O)(=O)c1ccc(-c2sc3cc4c(cc3c2C(=O)NN2CCOCC2)OCO4)cc1,1,43*,-13,1,35*,28*,K7 EDANS ctr=>70
CCN1CCSc2ccc(C(=O)NCc3ccccc3F)cc21,-1,31*,10,2,50*,-26,K7 EDANS ctr=>70
Nc1nccnc1C(=O)OCc1nc2sc3c(c2c(=O)[nH]1)CCCC3,-1,49*,-6,1,89*,75*,K7 EDANS ctr=6.5*
CCCNC(=O)Cn1c(=O)oc2cc(S(=O)(=O)N3CCCC3)ccc21,0,1,-11,0,·,·,
Cn1c2ccccc2c2nnc(SCC(N)=O)nc21,1,0,-10,4,·,·,
